# Most compounds without a hit are left out; they make up all but 5.2% or so of the library.
# FBPA coupling cs – coupling enzyme interference in Giardia aldolase counter-screen. coupling enzyme system counterscreen, AmpLite Red fluorescence. activity change, negative = inhibition, % at 58.2 µM, hits read low. 290,000 compounds, 0.67% hits. AID 2472; in the data active = activity change below about -30%
#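 Final compound at 57.5 uM, incubated 10 min at RT with coupling enzyme reagent (glyceraldehyde-3-phosphate), then 20 min with substrate and AmpLite Red detection. Fluorescence read at 525/598 nm; tests interference with the coupling assay, not aldolase inhibition.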
# Tau fibril FP – blocks human tau fibril formation measured by polarization; 280,000 compounds, 0.39% hits; AID 1468; Potency, µM (series often up to 57.7 µM), for inactives: top-dose activity, negative = inhibition, most hits filed as inhibitors; K18 P301L tau heparin fibrillization, Alexa594 FP, 6 h; P10636; note: potency is the fitted concentration of half-maximal effect; nearly all actives have a fitted effect of over 55% in size
# Target sequence (P10636 561-689 P618L limits assumed): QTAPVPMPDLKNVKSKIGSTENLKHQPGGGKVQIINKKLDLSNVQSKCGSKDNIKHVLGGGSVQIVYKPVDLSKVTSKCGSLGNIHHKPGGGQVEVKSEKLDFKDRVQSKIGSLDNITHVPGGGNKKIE
#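 Quantitative HTS format: compounds meet 15 uM recombinant K18 P301L tau and Alexa 594-tau tracer in 100 mM sodium acetate pH 7; 20 uM heparin triggers fibrillization at 37 C over 6 hr; FP gives the signal.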
# Tau fluor counter – counter-screen for tau fibril formation inhibitors; tau K18 P301L Alexa594 fluorescence, heparin fibrillization; Potency, µM (highest dose often 57.7 µM), without a hit: top-dose activity change, negative = decrease; 280,000 compounds, 0.93% hits; note: potency is the fitted concentration of half-maximal effect; nearly all actives have a fitted effect of over 55% in size
#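 Human tau K18 P301L (15 uM unlabeled, 0.24 uM Alexa 594-labeled) in 100 mM sodium acetate pH 7 with 20 uM heparin, 6 hr at 37 C. ThT 30 uM added, 1 hr ambient; Alexa 594 FP and total fluorescence read at 555/632 nm.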
# Sfp inh – inhibitors of Bacillus subtilis Sfp phosphopantetheinyl transferase. Biochemical Sfp PPTase activity, qHTS. Q9F4F7. 310,000 compounds, 3.5% hits. Potency, µM, without a hit: largest response in the series, negative = inhibition, hits mostly inhibitors;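 note: the enzyme is Sfp with the accession as filed and its product quenches rhodamine fluorescence; potency is the fitted concentration of half-maximal effect; 0% = enzyme reaction without inhibitor and -100% = no enzyme wells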
#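 Compounds were incubated with enzyme (final 15 nM) for 15 min at room temperature before substrate addition started the reaction. Fluorescence at 525 nm excitation, 598 nm emission was recorded immediately and after 30 minutes.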
# Tau ThT inhib – inhibitors of human tau fibril formation, thioflavin T binding | 270,000 compounds, 2.1% hits | AID 1460 | Potency, µM (doses to about 57.4 µM), inactives show top-dose activity, negative = inhibition, actives largely listed as inhibitors | P10636 | recombinant tau K18 P301L (four-repeat tau fragment), heparin-induced fibrillization, ThT fluorescence; note: potency is the fitted concentration of half-maximal effect; nearly all actives have a fitted effect of over 55% in size
#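 K18 P301L tau (15 uM + 0.24 uM Alexa 594-tagged), heparin 20 uM, NaOAc pH 7, 6 h 37 C; ThT 30 uM, 1 h RT, ex 450/em 510 nm.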
# The depositor's hits bear a star; ? = inconclusive; nt = not tested or not shown; [ ] = another dose, or the depositor's remark. Unless noted, calls come from the whole dose curve; as a rule, active = well fitted curve in the direction sought with a large enough effect; inconclusive = small, poorly fitted or top-dose-only effect, or another doubt; inactive = no such curve, though single readings can be large; an effect the other way counts as inactive or inconclusive. Unless noted, % is set by controls: 0 for no effect and ±100 for the full control effect.
SMILES,FBPA coupling cs,Tau fibril FP,Tau fluor counter,Sfp inh,Tau ThT inhib
COc1ccc(NC(=O)c2cc3ccccc3o2)c(OC)c1,nt,-2.3%,-11.2%,nt,-12.0%
OC[C@H]1NC[C@H](O)[C@@H](O)[C@@H]1O,-0.6,nt,nt,13.4%,nt
CCCCCc1cc(=O)oc2c(C(CCN3CCCC(C)C3)c3cc(OC)c(OC)c(OC)c3)c(OC)cc(OC)c12 (stereo unspecified),2.7,-7.5%,-14.4%,-0.2%,?
COc1cc(CNCCc2ccccc2)cc(Cl)c1OCc1ccccc1,-0.8,-11.3%,-19.0%,31.6µM*,-16.9%
COc1ccc(NC2=C(c3ccccc3)C(=O)c3ccccc32)cc1Cl,nt,-6.7%,?,nt,-17.7%
COCCCNc1c2c3c(cccc3[nH]c1=O)C(=O)c1ccccc1-2,-19.4,2.1%,?,79.4µM*,?
Cc1c(NC(=O)CN2CCN(c3ccc([N+](=O)[O-])cc3)CC2)c(=O)n(-c2ccccc2)n1C,3.9,3.8%,0.6%,10.8%,?
CCOc1ccc(N=C(C)C2=C(O)c3ccccc3C2=O)cc1,-0.8,-6.3%,?,?,nt
Cc1cc(C)c2c(=O)cc(C(=O)Nc3sc4c(c3C(=O)NCc3ccccc3)CCCC4)oc2c1,nt,-1.5%,-10.0%,nt,-6.7%
Cc1csc(NC(=O)CSc2nsc(SCC(=O)Nc3nc(C)cs3)c2C#N)n1,2.3,-12.5%,10µM*[quencher],4.0%,3.98µM*
CC(C)(C)OC(=O)N1CCC[C@H]1C(=O)N/N=C/c1ccc2nccnc2c1,3.4,-4.8%,-11.7%,6.8%,-11.3%
CC(=O)c1c(C)oc2c1cc(O)c1ccccc12,-19.7,0.1%,-19.6%,0.2%,nt
Cc1cc(C)c2c(=O)c3c(oc2c1)C(=O)N(Cc1ccco1)C3c1ccccc1F (stereo unspecified),nt,-0.9%,-2.0%,nt,0.6%
OCCN(Cc1ccccc1)Cc1ccccc1Cl,-8.5,1.6%,-2.0%,28.2µM*,-3.8%
Cc1c2cnn(-c3ccccc3)c(=O)c2c(C)n1CCCC(=O)Nc1cccc(F)c1,nt,-5.9%,-22.8%,nt,-4.6%
CCOC(=O)c1c(C)oc2c1c(C(c1cccnc1)N1CCOCC1)c(O)c1ccccc12 (stereo unspecified),-44.1*,-4.8%,?,?,17.8µM*
CN(Cc1ccccc1)S(=O)(=O)c1cccc2cccnc12,-31.0*,-9.1%,-13.6%,6.1%,-7.4%
COc1ccccc1NC(=O)CSc1ncc2c(n1)-c1cc(Cl)ccc1N(Cc1ccccc1)S2(=O)=O,nt,-5.7%,-27.0%,nt,-3.3%
C/C=C/COC(=O)c1[nH]c2c(c1C)C(=O)CC(c1ccco1)C2 (stereo unspecified),1.9,-7.1%,-17.6%,50.1µM*,?
O=C(Cc1c(Cl)cccc1Cl)Nc1cccc(S(=O)(=O)N2CCOCC2)c1,1.0,-7.3%,-16.1%,19.1%,2.0%
O=C(c1ccc([N+](=O)[O-])cc1)N1CCN(Cc2ccccc2[N+](=O)[O-])CC1,-0.8,-0.6%,-6.9%,50.1µM*,-10.7%
O=C(CSc1nc2ccccc2s1)Nc1ccc(Cl)c(C(=O)O)c1,11.1,-3.4%,-11.6%,22.4µM*,-10.4%
COc1ccccc1N=Cc1nc(-c2ccccc2)oc1OC(C)=O,-6.6,?,?,-9.7%,25.1µM*
CCN(CC)c1ccc(N=Nc2ncn[nH]2)cc1,-9.1,0.1%,-5.8%,8.91µM*,12.6µM*
O=c1[nH]c(CN2CCN(c3ccccc3Cl)CC2)nc2ccsc12,0.0,1.4%,-9.6%,12.4%,-11.8%
SMILES,FBPA coupling cs,Tau fibril FP,Tau fluor counter,Sfp inh,Tau ThT inhib
O=[N+]([O-])c1ccccc1/C=N\N1CCN(c2ccccc2)CC1,2.7,5.0%,?,-1.3%,11.2µM*
COc1ccc(NS(=O)(=O)c2ccc3[nH]c4c(c3c2)CCCC4)cc1Cl,nt,-12.7%,8.91µM*[quencher],nt,-12.7%
COc1cccc(-c2nc(NC3CCNCC3)c3ccccc3n2)c1,-5.1,nt,nt,-22.9%,nt
CCC(/C=C1\Sc2ccc(OC)cc2N1CCO)=C\c1sc2ccc(OC)cc2[n+]1CCO,-14.7,-13.2%,0.398µM*[fluorescent],22.4µM*,1.12µM*
COC(=O)/C(C#N)=C/c1ccc(-c2ccc(S(N)(=O)=O)cc2)o1,4.5,-12.0%,-0.6%,-3.1%,-7.1%
COc1ccc(C2=Nn3c(nnc3-c3ccc(OC)cc3OC)SC2)cc1,0.1,nt,nt,-16.1%,nt
N#Cc1ccccc1NC(=S)NC(=O)c1cccnc1,1.2,nt,nt,50.1µM*,nt
CCOC(=O)c1cnc(-n2nc(C)cc2C)nc1NCCc1ccccc1,-3.6,-3.3%,1.4%,50.1µM*,-15.3%
S=C(Nc1ccc(Cl)cc1)c1nc2ccccc2s1,-0.1,-6.7%,-20.4%,26.5%,?
Cc1ccc(Sc2c(C)nn(C(=O)COc3ccccc3Br)c2C)cc1,nt,-1.4%,-6.3%,nt,?
CCOC(=O)c1cnc(-n2nc(C)cc2C)nc1NC1CCCC1,2.4,3.5%,-5.9%,31.6µM*,?
CO/N=C(/C(=O)N[C@H]1C(=O)N2C(C(=O)O)=C(COC(C)=O)CSC12)c1csc(N)n1 (stereo partly specified),0.1,-14.7%,-12.6%,-32.2%,?
COc1ccc(-c2cc3ccc(O)c(CN4CCCC4)c3oc2=O)cc1OC,nt,-4.7%,-3.3%,nt,?
CCOC(=O)Cc1csc(-n2sc3ccccc3c2=O)n1,2.7,28.2µM*,?,6.31µM*,28.2µM*
Cc1cc(C)cc(N=Cc2[nH]c3ccc(Br)c(Cl)c3c2O)c1,-19.4,7.1%,?,-9.6%,?
N#C[C@H](Cc1ccc(O)cc1)c1ccc(O)cc1,3.4,2.5%,-13.1%,20.1%,-17.7%
Cc1ccccc1Cc1c(C)nc2c(C(=O)NCc3ccco3)cnn2c1C,6.9,2.5%,-5.9%,50.1µM*,?
O=C(NCC(c1cccs1)S(=O)(=O)c1cccs1)c1ccc(Cl)cc1 (stereo unspecified),nt,?,-18.5%,nt,-3.8%
CCC(CC)C(=O)Nc1nnc(S(=O)(=O)N2CCc3ccccc32)s1,-6.4,1.9%,-25.9%,10.2%,?
O=C(Nc1nnc2n1CCS2)c1ccco1,3.0,nt,nt,56.2µM*,nt
O=C(Nc1ccc(F)c(Cl)c1)N1CCC(CN2CCc3ccccc3C2)CC1,nt,?,-3.9%,nt,2.5%
CCN1C(=O)c2ccccc2Sc2ccc(NC(=O)Nc3cccc([N+](=O)[O-])c3C)cc21,nt,15.8µM*,?,nt,0.7%
COc1ccc(NS(=O)(=O)c2ccc3nc(-c4ccccc4)[nH]c3c2)cc1,nt,?,?,nt,6.2%
Cc1cc(Cl)ccc1OCCCC(=O)N1CCOCC1,2.7,0.0%,0.4%,8.2%,-10.8%
COc1ccc(N=Nc2cc(C)ccc2O)cc1,0.7,11.5%,?,3.5%,15.8µM*

# High-throughput results as filed in PubChem.
